The campaign covered roughly 1,400 compounds. About 380 (27%) were called active. Some of the results follow. Unmarked numbers belong to inactive results.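 Rule for the calls: active = mean inhibition above 50% across duplicate retests at 10 µM; inactive = the rest.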

The assay is described as follows: inhibition of NALP1/ASC/caspase-1 reporter signal in yeast, confirmation, NALP1 inhibitor project, S. cerevisiae, luminescence, single concentration (AID 488841).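 Note: plate controls were DMSO in galactose medium for no effect and cells in plain SD medium for full effect.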 Particulars: S. cerevisiae NALP1/ASC/Caspase-1 reporter, beta-gal luminescence; at 10 µM; active compounds read high.
Turning to `CCOC(=O)c1cc(-c2ccccc2)n(CC(=O)Nc2ccc(OC)c(OC)c2)c1C`, the inhibition was 25.8%. For `O=C(CCc1nc2ccccc2s1)Nc1ccccc1` the value was 77.9% (active). For `Cn1c(SCC(=O)NC(c2ccccc2)c2ccccc2)nnc1-c1cccs1` the value was 34%.

Turning to `CCCNCC1COc2ccccc2O1` (configuration not stated), the inhibition was 31.2%.

For the compound `Cn1c2c(c(=O)n(C)c1=O)C(NC(=O)C(C)(C)C)(C(F)(F)F)C(=O)N2` (configuration not stated), the inhibition was 24.3%. For `CN(C)c1nc(N)nc(CSc2nnnn2-c2ccc(C(=O)O)cc2)n1` the value was 29.5%; for `CC1CCCC(NC(=O)C2CCN(S(=O)(=O)N3CCCCC3)CC2)C1C` (configuration not stated), 26.3%. For `CCOC(=O)c1cc([N+](=O)[O-])c([N+](=O)[O-])cc1NC(C)=O` the value was 24.9%.

In the case of `COC(=O)c1ccccc1SC1CC(=O)N(c2cccc(C)c2)C1=O` (configuration not stated), the inhibition was 34%. With `CCOc1ccc(NC(=O)c2cc3c(C)nc4ccccc4c3o2)cc1` the figure was 17.3%; with `CC1=C(C)/C(=N\OS(=O)(=O)c2ccc(C)cc2)C=CC1=O`, 79.5% (active); with `CCOC(=O)C1CCCN(C2CC(=O)N(c3cccc(C(F)(F)F)c3)C2=O)C1` (configuration not stated), 32.6%. For `O=C(Nc1ccc(F)cc1)c1cccnc1N1CCCCC1` the value was 34.8%. With `Cc1cc(C)cc(Cn2ncc(Cl)c(Cl)c2=O)c1` the figure was 60.6% (active). Regarding `CCOC(=O)c1c(C)[nH]c(C(=O)COC(=O)c2oc3ccccc3c2C)c1C`, the inhibition was 23.3%. With `N#Cc1ccc(NC(=O)Nc2ccc(Cl)cc2)cc1` the figure was 67% (active); with `Cc1ccc(F)cc1NCC(=O)Nc1ccc(Br)cc1`, 47.6%. With `Cc1cc(SC#N)cc(C)c1NC(=O)CCl` the figure was 21.6%. For `Cc1ccc(/C=N/Nc2ccnc3cc(Cl)ccc23)c(C)c1` the value was 38.3%.

Consider `Cc1c(NC(=O)c2cc3c(s2)-c2ccccc2OC3)cccc1[N+](=O)[O-]`, for which the inhibition was 34.7%. Consider `COc1cc(Br)cc(C=Nc2cccc(C(F)(F)F)c2)c1O`, for which the inhibition was 11.4%. For `CC(C)NC(=O)c1ccc(COCC(F)(F)F)cc1` the value was 41.5%.

`CCOC(=O)c1c(C(F)(F)C(F)(F)C(F)(F)C(F)(F)F)n[nH]c1C`: the inhibition is 30%. With `O=C(Nc1nc2ccccc2s1)C1c2ccccc2Oc2ccccc21`, the inhibition was 45.9%. For `O=C1CSC(=S)N1c1ccc(O)cc1` the value was 95.2% (active); for `Cc1ccsc1/C=N/NC(=O)c1ccco1`, 38.9%; for `COc1ccc(/C=N/OC(=O)Nc2ccccc2)cc1[N+](=O)[O-]`, 23.2%. Turning to `CCN1CCN(c2cc3c(cc2F)c(=O)c(C(=O)O)cn3C2CC2)CC1`, the inhibition is 14.2%. Consider `CCOc1cc(/C=N/NC(=O)c2nn(C)cc2Br)ccc1OCc1ccccc1Cl`, for which the inhibition was 20.8%. For `CC(C)Oc1ccc(OCCNC2CCCC2)cc1` the value was 35.8%; for `O=C(Cc1ccc([N+](=O)[O-])cc1)c1ccc(O)cc1O`, 39%. With `O=C1CC(c2ccccc2Cl)CC(O)=C1C=Nc1ccccc1` (configuration not stated) the figure was 52.8% (active); with `CSc1ccc(S(=O)(=O)NCc2ccc(C)cc2)cc1`, 38.7%; with `O=C(/C=C/Sc1ccccc1)c1ccc(Cl)cc1`, 38.4%. For `O=[N+]([O-])c1ccc(N2CCCCC2)cc1` the value was 32.1%; for `OC(CSc1c(Cl)cccc1Cl)CN1CCN(c2ccccc2F)CC1` (configuration not stated), 40.9%; for `Cc1onc(-c2ccccc2Cl)c1C(=O)N1C=CC(C(F)(F)F)=NCC1`, 65.7% (active). For the compound `Oc1ccc2ccccc2c1CN1CCN(c2ccccc2)CC1`, the inhibition was 33.5%. In the case of `COc1cccc(/C=N/NC(=O)CNC(=O)C2COc3ccccc3O2)c1O` (configuration not stated), the inhibition was 41%.

`Cc1cc(C)n(CCOc2ccc(Cl)cc2Cl)n1`: the inhibition was 53.1% (active).

As for `CC1(O)N(Cc2ccccc2)C(=O)OC12CCCCC2` (configuration not stated), the inhibition is 29.2%. With `O=C(N/N=C/c1cc2c3c(c1O)CCCN3CCC2)c1ccccc1O` the figure was 25.8%. For `COc1cccc(NC(=O)Cn2cnc3sc(C)c(S(=O)(=O)N4CCCCC4)c3c2=O)c1`, the inhibition was 20.9%. For `O=C(O)c1ccc2c(c1)N(Cc1cccc(F)c1)C(=O)CS2` the value was 19%; for `COc1ccccc1OCC(=O)NCCSCc1ccccc1Cl`, 55.5% (active). For `CS(=O)(=O)N(Cc1ccccc1)c1ccc(C(=O)Nc2ccc3c(c2)OCO3)cc1` the value was 33.1%. For the compound `COc1ccc(N=c2cc(-c3ccc(OC)cc3)oc3ccccc23)cc1`, the inhibition is 49.6%.

`O=S(=O)(Cc1cc(Sc2ccccc2)nc(-c2ccccc2)n1)c1ccccc1`: the inhibition was 19.4%.

On to `CCOc1ccccc1N1CCN(C(=O)CCCc2nc3ccccc3s2)CC1`, for which the inhibition was 52.9% (active). With `COc1cccc(/C=N/NC(=O)CCc2c(C)n[nH]c2C)c1` the figure was 25.8%. For `O=C(CSc1nnnn1C1CCCCC1)N1c2ccccc2Sc2ccccc21` the value was 35.8%. With `Oc1c(Br)cc(Br)cc1C=Nc1ccc2c(c1)OCO2` the figure was 48.6%. Take `Cc1ccc(S(=O)(=O)c2nc(C)oc2NCc2ccccc2)cc1`: the inhibition is 35%. For `O=S(=O)(/C=C/c1ccccc1)NC1CCCCCCC1` the value was 61.6% (active). Regarding `Cc1cccc(OC(=O)c2cn(C)nc2C(F)(F)F)c1C`, the inhibition was 43.7%.

In the case of `O=C(c1ccc(COc2ccccc2Br)cc1)N1CCCCC1`, the inhibition was 36.5%.

In the case of `CC(NCCC(c1ccccc1)c1ccccc1)c1ccccc1` (configuration not stated), the inhibition was 50.5% (active). With `Fc1ccc(Nc2nc(Oc3ccccc3F)nc(N3CCCC3)n2)cc1` the figure was 29.2%. With `CCN(CC)S(=O)(=O)c1cccc(C(=O)N[C@H](C(=O)O)C(C)C)c1` the figure was 33.2%. For `COc1cccc(CN2CCC(C(=O)N3CCN(c4ccccc4F)CC3)CC2)c1OC` the value was 37.2%.

Turning to `Cc1nc(NC(=O)CCc2ccccc2)ccc1Br`, the inhibition is 64% (active).

As to `O=C1C2C(C(=O)N1/N=C/c1cc(Br)cc([N+](=O)[O-])c1O)C1C=CC2C12CC2` (configuration not stated), the inhibition was 59.4% (active). For `CCOc1ccc(C(=O)C(CN2CCOCC2)c2ccccc2)cc1` (configuration not stated) the value was 51.9% (active).

As for `Cc1ccc(N2C(=N)/C(=C3/Nc4ccccc4S3)C(c3ccccc3)C2=O)cc1` (configuration not stated), the inhibition was 35.2%. For `CN(C)CCN(C(=O)/C=C/c1cccs1)c1nc2c(F)cc(F)cc2s1` the value was 51.6% (active); for `O=C(CSCc1cccc(Cl)c1)Nc1ccccc1-c1ccccc1`, 35%; for `O=C(Nc1cc(N2CCOCC2)ncn1)NC1(C(F)(F)F)Oc2ccc(Cl)cc2O1` (configuration not stated), 30.7%. With `CCOC(=O)CSc1nnc(-c2ccccc2)c(=O)[nH]1` the figure was 33.8%; with `Cc1ccc(CSCCNC(=O)CSCc2ccc([N+](=O)[O-])cc2)cc1`, 59.9% (active).

Regarding `CN1CCc2cccc3c2[C@@H]1Cc1ccc(O)c(O)c1-3`, the inhibition is 71.3% (active). With `CCOC(=O)/C=C/C(=O)Nc1cccc([N+](=O)[O-])c1` the figure was 66.3% (active). With `CCOc1nc(N2CCOCC2)nc(N2CCOCC2)n1` the figure was 29.6%. `O=C(N/N=C/c1ccc2c(c1)OCO2)c1cccs1`: the inhibition is 51.4% (active). Regarding `Cc1cccc(/C=C/C(=O)c2ccc(NC3=NCCCS3)cc2)c1`, the inhibition was 62% (active). For `CC1CCN(c2ccccc2NC(=O)c2ccc(N3CCOCC3)c([N+](=O)[O-])c2)CC1` the value was 1.35%; for `O=C(Oc1ccc(/C=N/NC(=O)c2ccccc2O)cc1)c1ccccc1`, 30.9%. With `O=C(/C=C/c1ccccc1)N1CCC(c2ccccc2)C1` (configuration not stated), the inhibition was 54% (active).

In the case of `CCN(CC)S(=O)(=O)c1ccc2[nH]c(=O)cc(C(=O)Nc3ccc(C)c(S(=O)(=O)N(CC)CC)c3)c2c1`, the inhibition was 27.6%.

In the case of `CCCCOC(=O)Oc1ccc2c(=O)c(Oc3cc(C)cc(C)c3)coc2c1`, the inhibition was 45.8%. Turning to `COc1ccc(CCNCc2ccc(OCc3ccccc3)cc2)cc1`, the inhibition is 78.5% (active). For `O=C(Nc1nc(-c2ccco2)c(-c2ccco2)s1)C1CCC1` the value was 39%; for `COc1ccc(C)cc1NC(=O)c1ccc(CN2CCN(c3ccccc3)CC2)cc1`, 47.2%; for `Oc1c(I)cc(Cl)c2cccnc12`, 56.2% (active). For `Nc1nc2ccc(Oc3ccccc3)cc2s1` the value was 88.2% (active); for `O=C(Nc1ccon1)c1cc2ccccc2oc1=O`, 31.5%; for `NC(C(=O)O)C1CC(Cl)=NO1` (configuration not stated), 24.8%. `O=C(NCCN1C(=O)S/C(=C\c2cccnc2)C1=O)c1cccc(OC(F)F)c1`: the inhibition was 39.6%.

`Cc1cc(C)c(S(=O)(=O)Nc2cc(SCC(=O)O)c(O)c3ccccc23)cc1C`: the inhibition is 22.2%. For `CN(C=[N+](C)C)c1cccc2c1C(=O)c1ccccc1C2=O` the value was 37%; for `COC(=O)/C(=N/Nc1ccc(C)cc1)N1CCCc2ccccc21`, 32%. Consider `COc1cccc(CNc2ccc3c(c2)CCC3)c1`, for which the inhibition was 34.2%. Consider `CCc1cc(OCCCCNCc2ccccc2)ccc1Cl`, for which the inhibition was 43.2%. With `Nc1nc(NCc2ccco2)nc(N2CCCCCC2)c1[N+](=O)[O-]` the figure was 62.6% (active); with `Cc1nc(NC(=O)/C=C/c2ccccc2)n[nH]1`, 40.7%; with `CC(C)Sc1nnc([C@H](Cc2ccccc2)NC(=O)OC(C)(C)C)o1`, 30.7%. With `O=c1cc(-c2ccccc2)[nH]c2nc3ccccc3n12` the figure was 39.5%. With `CN(Cc1ccccc1)C(=O)c1ccc([N+](=O)[O-])o1` the figure was 40.2%.

As to `Cc1nc(-c2ccccc2)sc1C(=O)CSc1ccccc1`, the inhibition is 42%. With `S=c1[nH]nc(-c2ccco2)n1/N=C/c1cccc(Cl)c1Cl` the figure was 56% (active); with `COC(=O)c1cc(OC)c(OC)cc1NC(=S)N1CCN(c2ccccc2)CC1`, 30%. On to `CCOC(=O)Nc1cccc(Nc2ccccc2)c1`, for which the inhibition was 52.2% (active). Take `O=C(OCCN1CCCCC1)c1cc2ccccc2o1`: the inhibition was 22.6%.

For the origin of these results see PubChem BioAssay AID488841 (Sanford-Burnham Center for Chemical Genomics, 2010).
